# According to PubChem BioAssay (Tox21):
# Unmarked numbers belong to inactive results. Records with an inconclusive call do not appear. Entries that show only a call come without a potency. Calls of active or inactive are those of the source. Unless noted, the call rests on the fitted dose curve; in most records, active means well fitted curve in the direction sought with a large enough effect in the repeat runs; inconclusive means weak or mixed curves; inactive means no such curve, though single readings can be large; an effect the other way counts as inactive or inconclusive.
# Key:
# [1] = qHTS assay to identify small molecule antagonists of the retinoid acid receptor (RAR) signaling pathway - cell viability counter screen (AID 1159551); further: nearly all actives have a fitted effect of over 35% in size
# Summary of the method: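 Cytotoxicity counter screen: ATP content quantified by CellTiter-Glo luminescence in C3RL4 cells treated 6 hr at 37 C with compound and retinol (1 uM final). Cells plated at 1,000/well and cultured overnight before dosing.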
# [2] = qHTS assay to identify small molecule antagonists of the retinoic acid receptor (RAR) signaling pathway (AID 1159552; further: nearly all actives have a fitted effect of over 50% in size)
# Summary of the method: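 Readout: luciferase luminescence, 30 min post-reagent at RT. Setup: C3RL4 RARE reporter cells, compounds plus retinol 1 uM final, 6 hr incubation at 37 C and 5% CO2.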
# [3] = qHTS assay to identify small molecule agonists of the retinoic acid receptor (RAR) signaling pathway (AID 1159553)
# Summary of the method: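 Luminescence was measured 30 min after luciferase reagent addition at room temperature. Before that, C3RL4 reporter cells (1,000 per well, plated overnight) were treated with compound for 6 hr at 37 C and 5% CO2.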
# [4] = qHTS assay to identify small molecule antagonists of the estrogen related receptor (ERR) signaling pathway from Tox21 library - cell viability counter screen (AID 1224834); further: nearly all actives have a fitted effect of over 30% in size
# Summary of the method: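 CellTiter-Fluor fluorescence, read after 30 min at 37 C, measures viability of ERR cells. Cells plated at 2,000/well and incubated 6 h before pin-tool compound addition, then exposed 17.5 hours at 37 C.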
# [5] = target: Luciferin 4-monooxygenase (Photinus pyralis) (UniProt P08659); assay: qHTS assay to identify small molecule inhibitors of firefly luciferase (AID 1224835); further: nearly all actives have a fitted effect of over 25% in size
# Sequence of Luciferin 4-monooxygenase (Photinus pyralis) (P08659 whole entry, looked up): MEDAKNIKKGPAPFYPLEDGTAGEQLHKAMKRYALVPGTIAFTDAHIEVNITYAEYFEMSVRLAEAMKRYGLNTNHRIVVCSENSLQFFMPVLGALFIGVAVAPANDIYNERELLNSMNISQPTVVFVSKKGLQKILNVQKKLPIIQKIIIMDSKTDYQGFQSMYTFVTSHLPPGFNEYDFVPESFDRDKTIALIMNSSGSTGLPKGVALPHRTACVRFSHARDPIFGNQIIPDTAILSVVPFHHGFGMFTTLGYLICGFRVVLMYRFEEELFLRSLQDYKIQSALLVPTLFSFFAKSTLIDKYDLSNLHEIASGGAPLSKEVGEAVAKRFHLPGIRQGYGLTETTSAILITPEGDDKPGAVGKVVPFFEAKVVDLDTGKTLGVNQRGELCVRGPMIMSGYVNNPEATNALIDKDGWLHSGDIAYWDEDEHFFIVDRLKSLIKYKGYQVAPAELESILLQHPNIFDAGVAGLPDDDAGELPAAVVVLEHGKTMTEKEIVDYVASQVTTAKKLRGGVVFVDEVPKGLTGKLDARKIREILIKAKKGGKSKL
# Summary of the method: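 Inhibition of purified Photinus luciferase is measured by luminescence. Substrate levels (D-luciferin, ATP) sit at their KM values. Each compound is tested in a concentration series.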
# [6] = qHTS assay to identify small molecule agonists of the constitutive androstane receptor (CAR) signaling pathway - cell viability counter screen (AID 1224836); further: nearly all actives have a fitted effect of over 45% in size
# Summary of the method: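 Compound titrations (15 concentrations) went onto HepG2-CYP2B6-hCAR cells 4 h after seeding, alongside PK11195 at a final 0.75 uM; a 23 h, 37 C/5% CO2 incubation preceded CellTiter-Fluor viability measurement.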
# [7] = qHTS assay to identify small molecule antagonists of the constitutive androstane receptor (CAR) signaling pathway - cell viability counter screen (AID 1224837); further: nearly all actives have a fitted effect of over 45% in size
# Summary of the method: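 Cytotoxicity counter-screen: CellTiter-Fluor fluorescence after 23 h compound exposure (15-point qHTS) in double-stable HepG2-CYP2B6-hCAR cells, with 50 nM CITCO added.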
# [8] = target: Nuclear receptor subfamily 1 group I member 3 (Homo sapiens) (UniProt Q14994); assay: qHTS assay to identify small molecule agonists of the constitutive androstane receptor (CAR) signaling pathway (AID 1224839);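 further: HepG2 cells stably carrying human CAR and a CYP2B6 luciferase reporter; nearly all actives have a fitted effect of over 15% in size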
# Sequence of Nuclear receptor subfamily 1 group I member 3 (Homo sapiens) (Q14994 whole entry, looked up): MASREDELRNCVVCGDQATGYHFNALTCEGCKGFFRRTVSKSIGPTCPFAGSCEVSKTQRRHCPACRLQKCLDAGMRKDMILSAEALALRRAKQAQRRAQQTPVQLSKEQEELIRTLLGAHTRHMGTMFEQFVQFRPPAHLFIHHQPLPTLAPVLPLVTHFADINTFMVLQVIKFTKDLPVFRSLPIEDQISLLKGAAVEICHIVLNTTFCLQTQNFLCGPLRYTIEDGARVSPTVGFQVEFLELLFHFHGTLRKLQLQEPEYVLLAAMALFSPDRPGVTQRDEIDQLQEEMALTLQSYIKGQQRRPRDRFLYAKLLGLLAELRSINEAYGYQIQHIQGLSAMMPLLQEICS
# Summary of the method: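 In this screen, CAR-driven CYP2B6 promoter activity is measured by luminescence in HepG2-CYP2B6-hCAR cells after 24 h with test compounds and 0.75 uM PK11195 (final concentration).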
# [9] = qHTS assay to identify small molecule antagonists of the estrogen related receptor signaling pathway with the pleiotropic PPARgamma coactivator (PGC) from Tox21 10K library - cell viability counter screen (AID 1224840; active means well fitted cell-killing curve with a large enough effect in the repeat runs, not every such curve was filed as active; further: nearly all actives have a fitted effect of over 40% in size)
# Summary of the method: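 Counter-screen for cytotoxicity: after 17.5 h compound exposure at 37 C, CellTiter-Fluor reagent added to PGC/ERR cells for 30 min and fluorescence read. Cells were seeded at 2,000 per well 6 h before dosing.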
# [10] = target: Thyrotropin receptor (Homo sapiens) (UniProt P16473); assay: qHTS assay to identify small molecule agonists of the thyroid stimulating hormone receptor (TSHR) signaling pathway (AID 1224843; calls by dose curve; further: nearly all actives have a fitted effect of over 45% in size; further: potency means the concentration at half of the fitted maximal effect)
# Sequence of Thyrotropin receptor (Homo sapiens) (P16473 whole entry, looked up): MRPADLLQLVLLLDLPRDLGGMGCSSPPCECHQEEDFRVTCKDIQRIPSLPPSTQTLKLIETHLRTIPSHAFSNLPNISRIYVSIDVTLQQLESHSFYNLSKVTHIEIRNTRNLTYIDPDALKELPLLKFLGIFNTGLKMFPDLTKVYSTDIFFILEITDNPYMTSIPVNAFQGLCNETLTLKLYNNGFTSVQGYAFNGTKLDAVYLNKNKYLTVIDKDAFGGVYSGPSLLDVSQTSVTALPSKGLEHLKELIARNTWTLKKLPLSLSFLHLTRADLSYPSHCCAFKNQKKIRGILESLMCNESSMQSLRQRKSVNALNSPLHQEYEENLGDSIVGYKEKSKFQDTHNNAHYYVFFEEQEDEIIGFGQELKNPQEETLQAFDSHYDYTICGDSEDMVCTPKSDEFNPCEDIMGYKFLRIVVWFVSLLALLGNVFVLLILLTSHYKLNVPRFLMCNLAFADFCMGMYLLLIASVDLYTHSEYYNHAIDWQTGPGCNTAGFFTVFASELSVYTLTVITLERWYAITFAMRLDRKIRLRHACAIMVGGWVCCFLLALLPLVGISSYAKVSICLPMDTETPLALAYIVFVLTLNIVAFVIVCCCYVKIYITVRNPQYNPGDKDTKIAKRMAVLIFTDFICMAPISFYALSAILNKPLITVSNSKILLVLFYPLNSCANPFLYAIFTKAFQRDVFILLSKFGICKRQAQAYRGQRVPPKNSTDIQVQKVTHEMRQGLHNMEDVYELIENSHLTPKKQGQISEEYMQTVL
# Summary of the method: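 Agonist activity read as cAMP rise via d2/cryptate HTRF competition, 1 h room-temperature detection, in HEK293 cells expressing TSHR. Fifteen-point titrations, each run in triplicate, with a 30 min room-temperature incubation beforehand.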
# [11] = qHTS assay to identify small molecule agonists of the hypoxia (HIF-1) signaling pathway - cell viability counter screen (AID 1224844; calls by dose curve; further: nearly all actives have a fitted effect of over 50% in size)
# Summary of the method: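 Cytotoxicity measured by CellTiter-Glo ATP luminescence in the wells also read for beta-lactamase signal. Cells were HRE-bla ME-180 (2,000/well, 0.5% dialyzed FBS), exposed to compounds for 17 h at 37C.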
# [12] = qHTS assay to identify small molecule agonists of H2AX (AID 1224845; active means well fitted activation curve with a large enough effect in the signal ratio in the repeat runs, not every such curve was filed as active; the % refers to the signal ratio)
# Summary of the method: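 Phospho-H2AX Ser139 measured by HTRF (ex 320 nm; em 665 and 620 nm) after 24 hr antibody incubation. Compounds, 15 concentrations, 0.76% DMSO, were applied to CHO-K1 cells for 3hr at 37C before lysis.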
# [13] = qHTS assay to identify small molecule agonists of H2AX - cell viability counter screen (AID 1224847; calls by dose curve; further: top concentration of the series differs between compounds; nearly all actives have a fitted effect of over 30% in size)
# Summary of the method: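 Read-out: CellTiter-Glo luminescence, 30 min RT. Cells: wild-type CHO-K1, 1000/well, 10% FBS, plated overnight at 37C. Treatment: 15 concentrations, 3 hr, 37C, 0.76% DMSO.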
# [14] = qHTS RealTime-Glo MT Cell Viability Assay in HepG2 cells - 24 hour (AID 1224867); further: nearly all actives have a fitted effect of over 50% in size
# Summary of the method: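 Real-time, nonlytic viability: 600 HepG2 cells/well mixed with NanoLuc enzyme plus prosubstrate; 5 h settle, compound (DMSO) added by pintool; luminescence monitored over 40 h at 37 C.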
# [15] = qHTS assay to identify small molecule antagonists of the estrogen related receptor signaling pathway with the pleiotropic PPARgamma coactivator (PGC) from Tox21 10K library (AID 1224841; call rule not given here; further: actives are mostly falling curves and most rising ones were filed inactive; nearly all actives have a fitted effect of over 50% in size)
# Summary of the method: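 Luminescence (One-Glo, 30 min at room temperature) after 18 h compound treatment at 37 C of PGC/ERR reporter cells plated at 2,000 cells/well and settled 6 h beforehand.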
# [16] = qHTS assay to identify small molecule agonists of the estrogen related receptor signaling pathway with the pleiotropic PPARgamma coactivator (PGC) from Tox21 10K library (AID 1224842); further: nearly all actives have a fitted effect of over 15% in size
# Summary of the method: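 Luminescence from One-Glo (30 min, room temperature) measured after PGC/ERR cells had 18 h at 37 C with pinned compound (23 nL in DMSO). Cells had been seeded at 2,000 per well and pre-incubated 6 h.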
# [17] = qHTS assay to identify small molecule agonists of the hypoxia (HIF-1) signaling pathway (AID 1224846; active means well fitted activation curve with a large enough effect in the signal ratio in the repeat runs, not every such curve was filed as active; the % refers to the signal ratio)
# Summary of the method: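 Compounds added to ME-180 cells carrying hypoxia-response-element beta-lactamase reporter (0.5% dialyzed FBS, 5 h preplating), 17 h at 37C; agonist activity detected by CCF4-AM B/G FRET read-out.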
# [18] = qHTS assay to identify small molecule antagonists of the estrogen related receptor (ERR) signaling pathway from Tox21 library (AID 1224848); further: nearly all actives have a fitted effect of over 50% in size
# Summary of the method: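 Luciferase luminescence (ONE-Glo, 30 min room temperature) was the read-out. Cells of the NTP-supplied ERR line, 2,000 per well, were given 6 h at 37 C before compound addition in DMSO and 18 h exposure at 37 C.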
# [19] = qHTS assay to identify small molecule agonists of the estrogen related receptor (ERR) signaling pathway from Tox21 library (AID 1224849; calls by dose curve; further: nearly all actives have a fitted effect of over 15% in size); conditions: ERR reporter cell line, ONE-Glo luciferase, 18 h; at 92.4 µM (top of the series) unless noted
# Summary of the method: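 Luminescent agonist read-out (One-Glo, 30-minute room-temperature incubation) following 18-hour compound treatment at 37 C of the ERR cell line, which had been plated 6 hours before dosing.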
# [20] = target: Nuclear receptor subfamily 1 group I member 3 (Homo sapiens) (UniProt Q14994); assay: qHTS assay to identify small molecule antagonists of the constitutive androstane receptor (CAR) signaling pathway (AID 1224838);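 further: HepG2 cells stably expressing hCAR with CYP2B6 luciferase reporter stimulated by CITCO; nearly all actives have a fitted effect of over 40% in size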
# Summary of the method: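 Antagonism measured as luciferase signal (ONE-Glo, 30 min, room temperature) in CAR-stimulated cells: HepG2-CYP2B6-hCAR double-stable line exposed 24 hr at 37 C to compound in a 15-point series plus 50 nM CITCO.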
SMILES,outcome [1],outcome [2],Potency [3],outcome [4],Potency [5],outcome [6],outcome [7],Potency [8],outcome [9],Potency [10],outcome [11],outcome [12],outcome [13],outcome [14],Potency [15],Potency [16],outcome [17],outcome [18],"activity change, positive = activation [19]",outcome [20]
c1coc(Cn2cccc2)c1,inactive,inactive,inactive,inactive,inactive,inactive,inactive,inactive,inactive,inactive,inactive,inactive,inactive,inactive,,,,,,
COc1cc(C(=O)NC2CCCNC2)cc(OC)c1OC (configuration not stated),inactive,inactive,inactive,inactive,inactive,inactive,inactive,inactive,inactive,inactive,inactive,inactive,inactive,,,,,,,
Cc1cc(C)c(C)c(C)c1,inactive,inactive,inactive,inactive,inactive,inactive,inactive,inactive,inactive,,inactive,inactive,inactive,inactive,inactive,inactive,inactive,inactive,5.28%,
CCC(C)c1nccnc1OC (configuration not stated),inactive,inactive,inactive,inactive,inactive,inactive,inactive,inactive,inactive,inactive,inactive,inactive,inactive,inactive,inactive,,inactive,,1.46%,
C[Si](C)(C)O[Si](O)(O)O,inactive,inactive,inactive,inactive,inactive,inactive,inactive,,inactive,,inactive,inactive,inactive,inactive,inactive,inactive,inactive,inactive,4.29%,
CC1(C)C(=O)C(C)(C)C1=O,inactive,inactive,inactive,inactive,inactive,inactive,inactive,inactive,inactive,,inactive,inactive,inactive,inactive,,,inactive,,,inactive
CCCCCCCCCCCBr,inactive,inactive,inactive,inactive,inactive,inactive,inactive,inactive,inactive,,inactive,inactive,inactive,inactive,,,inactive,,,
COC(=O)c1c(C)cc(O)c(C)c1O,inactive,inactive,inactive,inactive,inactive,inactive,inactive,,inactive,,inactive,inactive,inactive,inactive,,,inactive,,,inactive
COC(=O)C(c1ccccc1Cl)N1CCc2sccc2C1 (configuration not stated),inactive,inactive,inactive,inactive,inactive,inactive,inactive,,inactive,16.8 µM (active),inactive,inactive,inactive,inactive,,,inactive,,-2.43% [at 42.5 µM],
